# Experimental data taken from article PMC11062922 (Nature Chemical Biology, 2023).
# Like-named read-outs stand apart in the source and are kept apart here.
# Key:
# Conditions in all cases: read-out: apparent Kd, n = 1
# AXL = system: AXL
# CAMKK2 = system: CAMKK2
# CDC7 = system: CDC7
# CDK4 = system: CDK4
# CDK6 = system: CDK6
# DYRK1A = system: DYRK1A
# ERCC2 = system: ERCC2
# [1] = compound concentrations:100 nM and 1000 nM (sheet 'Lestaurtinib' of Supplementary Table 1),run:Lestaurtinib_02443_R3,Plate:MR009
# [2] = compound concentrations:100 nM and 1000 nM (sheet 'Lestaurtinib' of Supplementary Table 1),run:Lestaurtinib_02487_R1,Plate:MR012
# [3] = compound concentrations:100 nM and 1000 nM (sheet 'Lestaurtinib' of Supplementary Table 1),run:Lestaurtinib_02496_R3,Plate:MR013
# [4] = compound concentrations:100 nM and 1000 nM (sheet 'Lestaurtinib' of Supplementary Table 1),run:Lestaurtinib_02572_R1,Plate:MR015
# [5] = compound concentrations:100 nM and 1000 nM (sheet 'Lestaurtinib' of Supplementary Table 1),run:Lestaurtinib_02724_R3,Plate:MR021
# [6] = compound concentrations:100 nM and 1000 nM (sheet 'Lestaurtinib' of Supplementary Table 1),run:Lestaurtinib_02339_R2,Plate:MR001
# [7] = compound concentrations:100 nM and 1000 nM (sheet 'Lestaurtinib' of Supplementary Table 1),run:Lestaurtinib_02437_R3,Plate:MR007
# [8] = compound concentrations:100 nM and 1000 nM (sheet 'Lestaurtinib' of Supplementary Table 1),run:Lestaurtinib_02473_R3,Plate:MR010
# [9] = compound concentrations:100 nM and 1000 nM (sheet 'Lestaurtinib' of Supplementary Table 1),run:Lestaurtinib_02496_R2,Plate:MR013
# [10] = compound concentrations:100 nM and 1000 nM (sheet 'Lestaurtinib' of Supplementary Table 1),run:Lestaurtinib_02367_R1,Plate:MR003
# [11] = compound concentrations:100 nM and 1000 nM (sheet 'Lestaurtinib' of Supplementary Table 1),run:Lestaurtinib_02896_R1,Plate:MR030
# [12] = compound concentrations:100 nM and 1000 nM (sheet 'Lestaurtinib' of Supplementary Table 1),run:Lestaurtinib_02407_R2,Plate:MR005
# [13] = compound concentrations:100 nM and 1000 nM (sheet 'Lestaurtinib' of Supplementary Table 1),run:Lestaurtinib_02443_R2,Plate:MR009
substance,measurement,setting,value
Lestaurtinib,potency estimated from few doses,AXL; [1],2.13 µM
same,potency estimated from few doses,AXL; [2],0.6 µM
same,potency estimated from few doses,AXL; [3],2.23 µM
same,potency estimated from few doses,AXL; [4],1.42 µM
same,potency estimated from few doses,AXL; [5],1.34 µM
same,potency estimated from few doses,CAMKK2; [6],1.82 µM
same,potency estimated from few doses,CAMKK2; [7],0.149 µM
same,potency estimated from few doses,CAMKK2; [8],1.93 µM
same,potency estimated from few doses,CAMKK2; [2],0.596 µM
same,potency estimated from few doses,CAMKK2; [9],2.18 µM
same,potency estimated from few doses,"CAMKK2; compound concentrations:100 nM and 1000 nM (sheet 'Lestaurtinib' of Supplementary Table 1),run:Lestaurtinib_02566_R2,Plate:MR014",1.96 µM
same,potency estimated from few doses,CAMKK2; [4],1.81 µM
same,potency estimated from few doses,CDC7; [10],1.4 µM
same,potency estimated from few doses,"CDC7; compound concentrations:100 nM and 1000 nM (sheet 'Lestaurtinib' of Supplementary Table 1),run:Lestaurtinib_02367_R3,Plate:MR003",1 µM
same,potency estimated from few doses,"CDC7; compound concentrations:100 nM and 1000 nM (sheet 'Lestaurtinib' of Supplementary Table 1),run:Lestaurtinib_02381_R2,Plate:MR004",1.53 µM
same,potency estimated from few doses,CDC7; [8],2.08 µM
same,potency estimated from few doses,"CDC7; compound concentrations:100 nM and 1000 nM (sheet 'Lestaurtinib' of Supplementary Table 1),run:Lestaurtinib_02748_R3,Plate:MR024",1.65 µM
same,potency estimated from few doses,"CDC7; compound concentrations:100 nM and 1000 nM (sheet 'Lestaurtinib' of Supplementary Table 1),run:Lestaurtinib_02752_R1,Plate:MR025",1.24 µM
same,potency estimated from few doses,"CDC7; compound concentrations:100 nM and 1000 nM (sheet 'Lestaurtinib' of Supplementary Table 1),run:Lestaurtinib_02752_R2,Plate:MR025",1.76 µM
same,potency estimated from few doses,"CDC7; compound concentrations:100 nM and 1000 nM (sheet 'Lestaurtinib' of Supplementary Table 1),run:Lestaurtinib_02795_R3,Plate:MR022",1.51 µM
same,potency estimated from few doses,CDC7; [11],0.591 µM
same,potency estimated from few doses,"CDC7; compound concentrations:100 nM and 1000 nM (sheet 'Lestaurtinib' of Supplementary Table 1),run:Lestaurtinib_02896_R2,Plate:MR030",1.33 µM
same,potency estimated from few doses,"CDC7; compound concentrations:100 nM and 1000 nM (sheet 'Lestaurtinib' of Supplementary Table 1),run:Lestaurtinib_03260_R2,Plate:MR033",1.69 µM
same,potency estimated from few doses,"CDK4; compound concentrations:100 nM and 1000 nM (sheet 'Lestaurtinib' of Supplementary Table 1),run:Lestaurtinib_02367_R2,Plate:MR003",2.19 µM
same,potency estimated from few doses,CDK4; [12],1.65 µM
same,potency estimated from few doses,"CDK4; compound concentrations:100 nM and 1000 nM (sheet 'Lestaurtinib' of Supplementary Table 1),run:Lestaurtinib_02438_R1,Plate:MR008",2.24 µM
same,potency estimated from few doses,"CDK4; compound concentrations:100 nM and 1000 nM (sheet 'Lestaurtinib' of Supplementary Table 1),run:Lestaurtinib_02438_R3,Plate:MR008",2.25 µM
same,potency estimated from few doses,CDK4; [13],2.23 µM
same,potency estimated from few doses,"CDK4; compound concentrations:100 nM and 1000 nM (sheet 'Lestaurtinib' of Supplementary Table 1),run:Lestaurtinib_02482_R3,Plate:MR011",2.22 µM
same,potency estimated from few doses,"CDK4; compound concentrations:100 nM and 1000 nM (sheet 'Lestaurtinib' of Supplementary Table 1),run:Lestaurtinib_02606_R1,Plate:MR019",1.72 µM
same,potency estimated from few doses,CDK4; [5],1.99 µM
same,potency estimated from few doses,"CDK4; compound concentrations:100 nM and 1000 nM (sheet 'Lestaurtinib' of Supplementary Table 1),run:Lestaurtinib_02766_R2,Plate:MR027",1.37 µM
same,potency estimated from few doses,CDK4; [11],1.4 µM
same,potency estimated from few doses,"CDK6; compound concentrations:100 nM and 1000 nM (sheet 'Lestaurtinib' of Supplementary Table 1),run:Lestaurtinib_02339_R3,Plate:MR001",1.4 µM
same,potency estimated from few doses,CDK6; [10],1.63 µM
same,potency estimated from few doses,"CDK6; compound concentrations:100 nM and 1000 nM (sheet 'Lestaurtinib' of Supplementary Table 1),run:Lestaurtinib_02381_R1,Plate:MR004",1.67 µM
same,potency estimated from few doses,CDK6; [12],1.67 µM
same,potency estimated from few doses,CDK6; [1],2.02 µM
same,potency estimated from few doses,CDK6; [3],1.83 µM
same,potency estimated from few doses,"CDK6; compound concentrations:100 nM and 1000 nM (sheet 'Lestaurtinib' of Supplementary Table 1),run:Lestaurtinib_02601_R1,Plate:MR018",1.35 µM
same,potency estimated from few doses,"CDK6; compound concentrations:100 nM and 1000 nM (sheet 'Lestaurtinib' of Supplementary Table 1),run:Lestaurtinib_02765_R3,Plate:MR026",1.59 µM
same,potency estimated from few doses,CDK6; [11],1.37 µM
same,potency estimated from few doses,"CDK6; compound concentrations:100 nM and 1000 nM (sheet 'Lestaurtinib' of Supplementary Table 1),run:Lestaurtinib_03260_R1,Plate:MR033",0.914 µM
same,potency estimated from few doses,"CDK6; compound concentrations:100 nM and 1000 nM (sheet 'Lestaurtinib' of Supplementary Table 1),run:Lestaurtinib_03260_R3,Plate:MR033",0.157 µM
same,potency estimated from few doses,DYRK1A; [6],2.31 µM
same,potency estimated from few doses,"DYRK1A; compound concentrations:100 nM and 1000 nM (sheet 'Lestaurtinib' of Supplementary Table 1),run:Lestaurtinib_02381_R3,Plate:MR004",0.82 µM
same,potency estimated from few doses,DYRK1A; [13],1.58 µM
same,potency estimated from few doses,"DYRK1A; compound concentrations:100 nM and 1000 nM (sheet 'Lestaurtinib' of Supplementary Table 1),run:Lestaurtinib_02566_R1,Plate:MR014",1.58 µM
same,potency estimated from few doses,"DYRK1A; compound concentrations:100 nM and 1000 nM (sheet 'Lestaurtinib' of Supplementary Table 1),run:Lestaurtinib_02577_R2,Plate:MR016",1.67 µM
same,potency estimated from few doses,DYRK1A; [5],0.987 µM
same,potency estimated from few doses,"DYRK1A; compound concentrations:100 nM and 1000 nM (sheet 'Lestaurtinib' of Supplementary Table 1),run:Lestaurtinib_02766_R1,Plate:MR027",1.76 µM
same,potency estimated from few doses,DYRK1A; [11],1.69 µM
same,potency estimated from few doses,"DYRK1A; compound concentrations:100 nM and 1000 nM (sheet 'Lestaurtinib' of Supplementary Table 1),run:Lestaurtinib_03172_R3,Plate:MR031",1.44 µM
same,potency estimated from few doses,ERCC2; [7],1.32 µM
same,potency estimated from few doses,ERCC2; [2],0.161 µM
same,potency estimated from few doses,ERCC2; [9],1.44 µM
